This note sets out measurements from PMC5540273 (PLoS ONE, 2017).
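Note: kd values determined as follow-up on hits from a single-replicate KINOMEscan panel screen.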

For one test, the system named is CLK2.
`COc1ccc(CSc2nnc(-c3ccc4nccn4c3)o2)cc1C(F)(F)F`: binding was put at a Kd of 0.15 µM.

For `Cc1ccc(NC(=O)c2ccc(Cl)cc2)cc1-c1ccc(C(=O)Nc2ccncc2)cc1` [GSK1398467], the Kd (as a rule, the concentration at which binding is half-saturated) is over 10 µM.

As for `COC(=O)c1cccc(NC(=O)NC2CCN(c3ccnc(Nc4ccc(OC)cc4)n3)C2)c1` (stereo not shown) [GSK1379746], the Kd is over 10 µM.

The compound `CNc1cc(-c2ccc3c(N)n[nH]c3c2)nc(N)n1` [GSK2224810] returned a Kd of 0.41 µM.

Another test deals with CLK3.
Turning to `CCCCc1nn2ncccc2c1-c1ccnc(NC2CC2)n1` [GW684374], the Kd was over 10 µM.

In turn, `CC(=O)c1c(C)c2cnc(Nc3ccc(N4CCNCC4)cn3)nc2n(C2CCCC2)c1=O` returned a Kd of over 10 µM.

`Cc1cccc2c(-c3ccncn3)c(-c3ccc(F)cc3)nn12` [GW515532] returned a Kd of over 10 µM.
